Source: PubChem
Rows were chosen to be rich in hits. Some 2.1% of all compounds tested hit in one or more screens of this group.
PABP FP inh = PABP poly(A) RNA binding inhibitors, primary screen, biochemical, fluorescence polarization, uHTS; actives 1% (n = 290,000); inhibition, % at 35 µM; Polyadenylate-binding protein 1 (Homo sapiens), P11940;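 also: calls also rest on retests at 20 µM and on dose response follow-up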
Target sequence (P11940 whole entry, looked up): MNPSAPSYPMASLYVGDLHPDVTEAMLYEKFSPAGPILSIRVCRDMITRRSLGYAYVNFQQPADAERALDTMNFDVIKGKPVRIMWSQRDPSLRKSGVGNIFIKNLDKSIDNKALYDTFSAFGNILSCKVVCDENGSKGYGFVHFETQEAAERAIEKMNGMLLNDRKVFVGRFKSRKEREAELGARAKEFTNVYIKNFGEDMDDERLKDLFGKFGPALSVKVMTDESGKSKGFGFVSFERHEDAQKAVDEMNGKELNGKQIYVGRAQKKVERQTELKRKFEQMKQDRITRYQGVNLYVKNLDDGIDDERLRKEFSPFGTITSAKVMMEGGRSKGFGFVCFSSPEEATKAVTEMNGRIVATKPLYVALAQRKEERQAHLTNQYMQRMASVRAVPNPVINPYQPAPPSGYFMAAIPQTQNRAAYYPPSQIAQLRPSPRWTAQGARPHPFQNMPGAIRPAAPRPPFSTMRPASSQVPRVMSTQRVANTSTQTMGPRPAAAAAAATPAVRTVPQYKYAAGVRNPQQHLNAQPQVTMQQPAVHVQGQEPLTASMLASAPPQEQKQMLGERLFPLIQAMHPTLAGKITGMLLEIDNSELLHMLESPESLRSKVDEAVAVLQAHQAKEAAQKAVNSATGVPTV
eIF4H inh = human eIF4H binding inhibitors, primary screen, translation initiation inhibitor project, biochemical, uHTS, fluorescence polarization; inhibition, % at 35 µM; Eukaryotic translation initiation factor 4H (Homo sapiens), Q15056; eIF4H fluorescence polarization binding assay; actives 0.94% (n = 290,000); AID 2012, 2009;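 also: calls also rest on retests at 20 µM and on dose response follow-up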
NRP1-CendR mod = modulators of CendR peptide binding to NRP-1, primary screen, biochemical, fluorescence polarization, uHTS. Neuropilin-1 (Homo sapiens), O14786. FAM-RPARPAR peptide binding to NRP-1. inhibition, % at 25 µM. actives 0.85% (n = 360,000). AID 602438, 2012;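 active = inhibition or corrected inhibition above about 18%, plus a signal ratio from 0.5 to 1.5, limit read from the data, passing the limit was not always enough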
MLLE-PAM2 inh = inhibitors of PABP1 MLLE–PAM2 peptide binding, primary screen, biochemical, fluorescence polarization, FITC-PAM2, GST-MLLE. Polyadenylate-binding protein 1 (Homo sapiens), P11940. inhibition, % at 20 µM. actives 0.36% (n = 360,000). AID 588489, 2011; in the data active = inhibition above about 35%, passing the limit was not always enough
Hits are given with their value; ! = not confirmed by another sample. Unless noted, no rule for the calls is given here.

Results for Cc1ccc(N/C=C2/Sc3ccccc3NC2=O)cc1 ?
PABP FP inh: active; eIF4H inh: inconclusive; NRP1-CendR mod: inactive; MLLE-PAM2 inh: inactive

What do the screens show for `Cc1ccc(CN2C(=O)N/C(=C\c3cccn3-c3cccc(C(=O)O)c3)C2=O)cc1`?
PABP FP inh: 2.6; eIF4H inh: inactive; NRP1-CendR mod: inactive; MLLE-PAM2 inh: inactive

What do the screens show for `COc1ccc(OC)c(NC(=O)C2CC(=O)N(c3ccccc3)C2)c1` (stereo not drawn)?
PABP FP inh: inactive; eIF4H inh: inactive; NRP1-CendR mod: inactive; MLLE-PAM2 inh: inactive

Results for CCOC(=O)C1=CCC(c2ccc(N(CC)CC)cc2)N(S(=O)(=O)c2ccc(C)cc2)C1c1ccc([N+](=O)[O-])cc1 (stereo not drawn) ?
NRP1-CendR mod: inactive

How did Oc1ccc(/C=N/N=C(c2ccccc2)c2ccccc2)c(O)c1O do in these assays?
PABP FP inh: active; eIF4H inh: 85; NRP1-CendR mod: inactive; MLLE-PAM2 inh: inactive

How did CCOc1ccc(-n2c(Cc3cc(=O)[nH]c(=O)[nH]3)nnc2SC(C)C)cc1 do in these assays?
PABP FP inh: inactive; eIF4H inh: inactive; NRP1-CendR mod: 38; MLLE-PAM2 inh: inactive

What do the screens show for `NCCc1cnc[nH]1`?
PABP FP inh: inactive; eIF4H inh: inactive; NRP1-CendR mod: 19!; MLLE-PAM2 inh: inactive

What do the screens show for `COc1ccc(C(=O)NCc2ccc3c(c2)CCO3)cc1`?
PABP FP inh: inactive; eIF4H inh: inactive; NRP1-CendR mod: inactive; MLLE-PAM2 inh: inactive

Results for COc1ccc(NC(=O)CN(C)CC(=O)Nc2cccc(F)c2)cc1Cl ?
PABP FP inh: inactive; eIF4H inh: inactive; NRP1-CendR mod: 28; MLLE-PAM2 inh: inactive

What do the screens show for `CCCCCc1c(-c2cccc(Cl)c2)ncn1CCc1ccccc1OC`?
NRP1-CendR mod: 23

How did O=C(Nc1ccc(Cl)c(C(F)(F)F)c1)[C@@H]1CC=C[C@@H]2CCN(C3CCCCC3)C(=O)[C@@H]21 do in these assays?
NRP1-CendR mod: inactive; MLLE-PAM2 inh: inactive

How did O=C(NCCc1ccccc1)c1ccc2nc(-c3ccco3)c(-c3ccco3)nc2c1 do in these assays?
PABP FP inh: 90; eIF4H inh: 88; NRP1-CendR mod: inactive; MLLE-PAM2 inh: inactive

What do the screens show for `C#CCOCCOCCOCCNc1nc(N2CCN(C(=O)CCCCCCCCCCNC(=O)Cn3cc(CCCCCN)nn3)CC2)nc(N2CCN(C(=O)CCCCCCCCCCNC(=O)[C@@H](CCC(=O)O)n3cc(CCCCCN)nn3)CC2)n1`?
NRP1-CendR mod: 21; MLLE-PAM2 inh: inactive

How did OC(CN1CCNCC1)Cn1ccc2ccccc21 (stereo not drawn) do in these assays?
PABP FP inh: inactive; eIF4H inh: inactive

Results for CCC(=O)N1CCc2cc(S(=O)(=O)CCC(=O)N3CCN(c4ccc(F)cc4)CC3)ccc21 ?
PABP FP inh: inactive; eIF4H inh: inactive; NRP1-CendR mod: inactive; MLLE-PAM2 inh: inactive

Results for O=C(C1=C[C@H](c2csc3ccccc23)C[C@H](OCCCCO)O1)N1CCN(Cc2ccccc2)CC1 ?
PABP FP inh: inactive; eIF4H inh: inactive; NRP1-CendR mod: 27; MLLE-PAM2 inh: inactive

What do the screens show for `NNc1nc2c(Cl)ccc(Cl)c2s1`?
PABP FP inh: 3.3; eIF4H inh: 61.8; NRP1-CendR mod: inactive; MLLE-PAM2 inh: inactive

How did N#Cc1ccc(Oc2ncccn2)cc1 do in these assays?
NRP1-CendR mod: inactive; MLLE-PAM2 inh: inactive

Results for O=C(NCc1ccc2c(c1)OCO2)C(=O)NCC1OCCCN1S(=O)(=O)c1ccc(F)cc1 (stereo not drawn) ?
PABP FP inh: inactive; eIF4H inh: inactive; NRP1-CendR mod: inactive; MLLE-PAM2 inh: inactive

Results for O=C1c2c(O)cccc2Cc2cccc(O)c21 ?
NRP1-CendR mod: inactive; MLLE-PAM2 inh: 46.2

What do the screens show for `COC(=O)[C@@]1(Cc2ccc(F)cc2)[C@@H]2[C@@H](CC(=O)[C@H]2CC(=O)C(=O)N(C)C)CN1C(=O)c1ccccc1`?
PABP FP inh: 118; eIF4H inh: 71; NRP1-CendR mod: inactive; MLLE-PAM2 inh: inactive

What do the screens show for `Cc1nc2ccccc2c(=O)n1/N=C/C=C/c1ccccc1`?
PABP FP inh: inactive; eIF4H inh: inactive; NRP1-CendR mod: inactive; MLLE-PAM2 inh: inactive

How did Cc1ccc(C)c(S(=O)(=O)Nc2ccc3oc(C)c(C(=O)O)c3c2)c1 do in these assays?
PABP FP inh: 75; eIF4H inh: 87; NRP1-CendR mod: inactive; MLLE-PAM2 inh: inactive

How did CCOC(=O)CNC(=O)CSc1nc(-c2cccc(C)c2)ns1 do in these assays?
PABP FP inh: inactive; eIF4H inh: inactive; NRP1-CendR mod: inactive; MLLE-PAM2 inh: 41.1

What do the screens show for `Cc1cc2cc3c(=O)[nH]c(=O)nc-3n(CC(O)C(O)C(O)CO)c2cc1C` (stereo not drawn)?
NRP1-CendR mod: 25; MLLE-PAM2 inh: inactive

What do the screens show for `COc1ccc(-c2ccc(N)cn2)cn1`?
NRP1-CendR mod: inactive; MLLE-PAM2 inh: inactive

What do the screens show for `N#Cc1cccc(OC(=O)C2CCN(C(=O)c3ccc(F)cc3)CC2)c1`?
NRP1-CendR mod: inactive; MLLE-PAM2 inh: inactive

What do the screens show for `CCOC(=O)N1CC=C2C(C#N)=C(N)C(C#N)(C#N)[C@H](c3cccs3)C2C1` (stereo partly drawn)?
PABP FP inh: inactive; eIF4H inh: inconclusive; NRP1-CendR mod: inactive; MLLE-PAM2 inh: inactive

How did O/N=C1\CCCc2c1nc(-c1ccccc1F)n2O do in these assays?
PABP FP inh: inactive; eIF4H inh: inactive; NRP1-CendR mod: inactive; MLLE-PAM2 inh: inactive

What do the screens show for `O=C1CCN(CCc2ccccc2)CCN1[C@H](CSc1ccc(Br)cc1)c1ccccc1`?
PABP FP inh: inactive; eIF4H inh: inactive; NRP1-CendR mod: inactive; MLLE-PAM2 inh: inactive

What do the screens show for `N#C/C(=C\c1ccc(Cl)cc1)c1nc2ccccc2o1`?
PABP FP inh: 119; eIF4H inh: 81; NRP1-CendR mod: inactive; MLLE-PAM2 inh: inactive

Results for COc1ccc(C(C)C)cc1-c1cc(C(=O)NCc2cccc(C(F)(F)F)c2)[nH]n1 ?
NRP1-CendR mod: 21; MLLE-PAM2 inh: inactive

What do the screens show for `Oc1c(C=NCc2ccccc2)sc2ccccc12`?
PABP FP inh: inactive; eIF4H inh: inactive; NRP1-CendR mod: inactive; MLLE-PAM2 inh: 41.9

What do the screens show for `COc1ccc(C(=O)NC2CCSc3ccccc32)cc1F` (stereo not drawn)?
PABP FP inh: inactive; eIF4H inh: inactive; NRP1-CendR mod: inactive; MLLE-PAM2 inh: inactive

Results for COC(=O)c1ccc(Cn2nc(-c3ccc(C)cc3)ccc2=O)cc1 ?
PABP FP inh: inactive; eIF4H inh: inactive; NRP1-CendR mod: inactive; MLLE-PAM2 inh: inactive

What do the screens show for `CCn1c(O)c(C=NCc2ccccc2)sc1=S`?
PABP FP inh: inactive; eIF4H inh: inactive; NRP1-CendR mod: inactive; MLLE-PAM2 inh: inactive

What do the screens show for `CCCN1CCC(=O)N([C@H](CSc2ccc(Br)cc2)c2ccccc2)CC1`?
PABP FP inh: inactive; eIF4H inh: inactive; NRP1-CendR mod: 24.0; MLLE-PAM2 inh: inactive

Results for Cc1cc2ncn(-c3ncccc3[N+](=O)[O-])c2cc1C ?
PABP FP inh: inactive; eIF4H inh: inactive; NRP1-CendR mod: inactive; MLLE-PAM2 inh: 60.6
